# A selection: hits, their analogues and other compounds. The true share with any hit is near 19%.
# HT1080NT lethal = kills 2HG-producing HT-1080-NT fibrosarcoma cells | Potency, µM (titrated, usually from 46.1 µM), inactives show at the top dose activity, negative = less viability, usual class: cytotoxic | hit rate 1.6% among 360,000 | AID 686970 | HT-1080-NT fibrosarcoma viability, CellTiter-Glo ATP luminescence, 48 h;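 also: NT is the 2HG producing partner of a matched IDH1 knockdown line; potency is read from the fitted curve at half-maximal effect; 0% = DMSO-treated cells and -100% = media-only wells without cells; nearly all actives have a fitted effect of over 55% in size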
#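 Toxicity toward the 2HG-producing NT line was scored as %Activity, normalised to DMSO and no-cell wells, from CellTiter-Glo luminescence after 48 hours' treatment.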
# IL1B secr inh = blocks inflammasome-driven IL-1 beta release; activity change, % at 57.5 µM; hit rate 4.7% among 360,000; THP-1 LPS/ATP IL-1B secretion, AlphaLISA, 16 h; hits give low values; in the data active = activity change below about -50%; inconclusive = mostly about -30% to -49%
#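 THP-1 cells pretreated 1 hr with compounds (up to 57.5 uM final), then stimulated with LPS (250 ng/mL final) plus ATP (1.25 mM final); secreted IL-1B measured by AlphaLISA after 16 hr, decreased signal indicating inhibition.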
# HT1080 IDH1KD tx = toxicity to HT-1080 IDH1 knockdown cells (counter line); HT-1080 IDH1 knockdown viability, ATP luminescence, 48 h; Potency, µM (top dose mostly 46.1 µM), for inactives: top-dose activity, negative = toxicity, most hits filed as cytotoxic; hit rate 2% among 360,000; AID 686971;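 also: potency is read from the fitted curve at half-maximal effect; 0% = DMSO wells and -100% = cell-free medium wells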
#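 Luminescent ATP read-out (CellTiter-Glo, 10 min at room temperature) after 48 h compound exposure at 37 °C gave viability of IDH1-knockdown HT-1080 cells. Activity was normalised to DMSO and cell-free wells, then fitted as concentration-response curves.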
# DT40 TDP1 CPT = growth inhibition of DT40 Tdp1-/-;hTDP1 cells with camptothecin (screen for TDP1 inhibitors) | AID 686979 | hit rate 12% among 420,000 | Potency, µM (doses to about 46.2 µM), for inactives: at the top dose activity change, negative = growth inhibition, usual class: inhibitors | chicken DT40 Tdp1-/-;hTDP1 cells + 20 nM CPT, ATP luminescence, 48 h; also: potency is read from the fitted curve at half-maximal effect; nearly all actives have a fitted effect of over 55% in size
#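 Cell growth measured by CellTiter-Glo luminescence after a minimum 48 h, 37 C compound exposure with 20 nM CPT in Tdp1-knockout DT40 cells stably expressing hTDP1, seeded 400/well; qHTS titration format.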
# TDP1 cell noCPT = qHTS for Inhibitors of human tyrosyl-DNA phosphodiesterase 1 (TDP1): qHTS in cells in absence of CPT; DT40 Tdp1-/- hTDP1 cells, no CPT, ATP luminescence, 48 h; Potency, µM (top dose mostly 46.2 µM), without a hit: top-dose activity change, negative = growth inhibition, actives largely listed as inhibitors; hit rate 15% among 420,000; also: potency is read from the fitted curve at half-maximal effect; nearly all actives have a fitted effect of over 55% in size
#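 Seeded 400 DT40-hTDP1 cells/well (vehicle DMSO, no 20 nM CPT); pinned compounds; ≥48 hr at 37 °C; CellTiter-Glo luminescence as viability measure.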
# * = called active by the depositor; ? = inconclusive; . = not tested or not shown; [ ] = another dose, or the depositor's remark. Unless noted, calls follow the shape of the dose curve; as a rule, active = well fitted curve in the direction sought with a large enough effect; inconclusive = small, poorly fitted or top-dose-only effect, or another doubt; inactive = no such curve, though single readings can be large; an effect the other way counts as inactive or inconclusive. Unless noted, % is scaled to controls: 0 for no effect and ±100 for the full control effect.
SMILES,HT1080NT lethal,IL1B secr inh,HT1080 IDH1KD tx,DT40 TDP1 CPT,TDP1 cell noCPT
O=C(CN1CCN(CC(=O)Nc2cccc(F)c2)CC1)NCC1(N2CCOCC2)CCCCC1,-1.4%,?,-2.0%,-28.4%,1.6%
CCOC(=O)C1=C(C)NC(C)=C(C(=O)OCC)C1C(=O)OCC(=O)N1CCc2ccccc2C1,0.8%,-25.4,0.0%,?,-25.9%
CCCCCc1nc2c(C#N)c(-c3ccc(Cl)cc3)ccn2n1,-2.1%,-15.0,-5.2%,-25.8%,-22.1%
O=C1c2ccccc2NC(c2ccc(Br)s2)N1O (configuration not stated),?,23.0,?,10.3µM*,11.6µM*
O=C(CC1(CC2=NS(=O)(=O)c3ccccc3N2)CCCC1)NCCc1ccccc1,-9.7%,-12.1,-6.1%,14.6µM*,?
COc1cc(CCC(=O)Nc2ccc(S(=O)(=O)N3CCCC3)cc2)cc(OC)c1OC,1.0%,17.1,-3.9%,-24.9%,?
Cc1cccc(NC(=O)C2CCC(CNS(=O)(=O)c3ccc(Br)s3)CC2)c1 (configuration not stated),.,.,.,25.9µM*,16.4µM*
COc1ccc(-c2ccc(C(=O)NCc3ccc(N4CCN(C)CC4)cc3)c3occc23)c(C)c1,23.1µM*,?,?,16.4µM*,16.4µM*
COc1cc(-c2c(OC)cccc2OC)cc2c1OCCN(C(=O)CCn1nc(C)cc1C)C2,.,.,.,-4.8%[9.04 µM],-16.9%
COc1cc(-c2nnc3sc(Cc4ccc(Cl)cc4)nn23)cc(OC)c1OC,.,-9.2,.,11.6µM*,9.2µM*
c1ccc(-c2csc(Nc3nc(N4CCOCC4)nc(N4CCOCC4)n3)n2)cc1,0.0%,?,-7.3%,?,10.3µM*
CC1(C)[C@@H](OC(=O)CCC(=O)O)CC[C@]2(C)[C@H]3C(=O)C=C4[C@@H]5C[C@@](C)(C(=O)O)CC[C@]5(C)CC[C@@]4(C)[C@]3(C)CC[C@@H]12,.,.,.,-12.0%[21.1 µM],1.2%[21.1 µM]
Cc1ccc(C(=O)Nc2cccc(C(F)(F)F)c2)cc1Nc1cncnc1,-0.8%,68.0,-2.5%,?,14.6µM*
CCCSc1ncc(Cl)c(C(=O)Nc2sc3c(c2C(=O)NCCCOC)CCCC3)n1,.,.,.,12.6µM*,11.2µM*
Cc1ccc(CNc2ncnc3sc(C(=O)N4CCC(N5CCCC(O)C5)CC4)c(C)c23)o1 (configuration not stated),.,.,.,2.2%[9.04 µM],2.5%
COc1cccc2sc3ccc(C#Cc4ccc(N)cc4)cc3c(=O)c12,-15.1%,-24.9,-15.2%,16.4µM*,?
CC1CCCCN1C(=S)NC(=O)c1cccs1 (configuration not stated),-6.1%,9.8,-7.2%,?,16.4µM*
COc1ccc(/C=C\C(=O)c2c(O)ccc3c(C)cc(=O)oc23)cc1,?,-17.7,?,-27.7%,23.1µM*
Cc1ccc(N2CCN(C(=O)c3cc(C(=O)c4ccccc4C)c[nH]3)CC2)c(C)c1,9.5%,?,5.1%,?,23.1µM*
CCOc1cc(/C=C2\SC(=O)N(CC(=O)Nc3ccccc3F)C2=O)cc([N+](=O)[O-])c1O,-5.6%,-19.9,0.0%,8.2µM*,20.6µM*
COc1ccc(/C=N/NC(=O)CCSc2nc3ccccc3s2)cc1OC,-3.0%,-20.0,-4.1%,13µM*,29.1µM*
CCOc1ccc(CNC(=O)c2ccc(NC(=O)c3nsc4ccccc34)cc2)cc1,.,.,.,?,-16.2%
COc1ccc(-c2[nH]c(-c3ccc(F)cc3)nc2SCC(=O)Nc2ccc(OC)c(OC)c2)cc1,.,.,.,16.4µM*,?
Cc1ccc(OCCCCn2nnc3sc4c(c3c2=O)CCC(C)C4)cc1 (configuration not stated),.,.,.,-13.6%,-9.1%
COc1cccc(C=Cc2nccc3ccccc23)c1OC,-28.2%,-57.7*,-25.7%,?,16.4µM*
SMILES,HT1080NT lethal,IL1B secr inh,HT1080 IDH1KD tx,DT40 TDP1 CPT,TDP1 cell noCPT
COc1cccc(CNC(=O)C2CCN(S(=O)(=O)c3c(C)noc3/C=C/c3cccs3)CC2)c1,.,.,.,?,23.1µM*
CC(=O)N1CCC2(CC1)CCN(c1ccc(-c3ccccc3)cc1)CC2,.,.,.,10.3µM*,8.2µM*
Cc1ccc(N2C(=O)CC(Sc3ccccc3C(=O)O)C2=O)cc1C (configuration not stated),-0.2%,-0.4,0.0%,4.11µM*,11.6µM*
CC(C)CCCCCCCCCCCCC(=O)NCC(=O)NC1C(C)OC(Nc2ncnc3nc[nH]c23)C(O)C1O (configuration not stated),1.84µM*,-93.0*,0.116µM*,0.0206µM*,0.0326µM*
CC(=O)C1=C(C)OC(N)=C(C#N)C1c1cc2cccc(C)c2nc1Cl (configuration not stated),-1.0%,14.7,-14.3%,-5.9%,?
O=C(NC(=S)N1CCCCC1)c1cccs1,5.9%,-4.0,-0.1%,?,14.6µM*
Cc1ccc(C(=O)CC2(O)C(=O)N(Cc3ccccc3Cl)c3ccccc32)o1 (configuration not stated),-0.2%,2.2,-24.4%,?,10.3µM*
COc1ccc(CCNC(=O)CCn2c(=O)c3ccccc3n(CC(=O)Nc3cccc(C)c3)c2=O)cc1OC,.,.,.,1.3%,-4.5%
CCOC(=O)c1c(C)n(C)c2ccc(OCC(O)CNCCc3ccccc3)cc12 (configuration not stated),-24.3%,-60.0*,-12.6%,?,?
CC(NC(=O)CCN1C(=O)c2ccccc2C1=O)c1ccc2c(c1)CCCC2 (configuration not stated),3.1%,3.8,-0.8%,-7.4%,-12.3%
CCOc1ccccc1NC(=O)CN1C(=O)C(=O)c2ccccc21,.,.,.,5.8µM*,4.11µM*
Cc1cc(C)n(-c2cc(C(C)(C)C)nc3c(-c4ccccc4)cnn23)n1,?,.,?,-21.1%,?
Cn1c(Cc2cccs2)nnc1SC/C=C/c1ccccc1,2.8%,-7.0,4.2%,?,0.2%
COc1ccc(-c2[nH]c3ccccc3c2SCCNC(=O)c2cc(OC)c(OC)c(OC)c2)cc1,.,.,.,5.17µM*,3.66µM*
CCC(CC)C(=O)Nc1cccc(-c2nc3ncccn3c2C)c1,.,.,.,-11.4%,-27.7%
O=C1NC(c2ccc(Br)cc2)Nc2ccccc21 (configuration not stated),5.8µM*,51.2,11.6µM*,6.51µM*,3.66µM*
COc1cc(C(=O)NNC(=O)c2nn(C)c(=O)c3ccccc23)cc(OC)c1OC,-2.1%,11.6,11.4%,-5.5%,1.7%
Cc1ccc(C)c(OCC(=O)Nc2ccc3c(c2)OCO3)c1C,-15.0%,5.0,-26.9%,?,18.4µM*
Cc1ccccc1NC(=O)CSc1ccsc1[N+](=O)[O-],9.2%,?,20.0%,-1.1%,-13.6%

# Bioassay records: PubChem, National Center for Advancing Translational Sciences (NCATS)
